The values below come from the supplement of paper PMC12819154, “High-throughput peptide-centric local stability assay extends protein–ligand identification to membrane proteins, tissues and bacteria” (Nature Structural & Molecular Biology, 2025).

UniProt Q8IYB3, sequence (Q8IYB3 whole entry): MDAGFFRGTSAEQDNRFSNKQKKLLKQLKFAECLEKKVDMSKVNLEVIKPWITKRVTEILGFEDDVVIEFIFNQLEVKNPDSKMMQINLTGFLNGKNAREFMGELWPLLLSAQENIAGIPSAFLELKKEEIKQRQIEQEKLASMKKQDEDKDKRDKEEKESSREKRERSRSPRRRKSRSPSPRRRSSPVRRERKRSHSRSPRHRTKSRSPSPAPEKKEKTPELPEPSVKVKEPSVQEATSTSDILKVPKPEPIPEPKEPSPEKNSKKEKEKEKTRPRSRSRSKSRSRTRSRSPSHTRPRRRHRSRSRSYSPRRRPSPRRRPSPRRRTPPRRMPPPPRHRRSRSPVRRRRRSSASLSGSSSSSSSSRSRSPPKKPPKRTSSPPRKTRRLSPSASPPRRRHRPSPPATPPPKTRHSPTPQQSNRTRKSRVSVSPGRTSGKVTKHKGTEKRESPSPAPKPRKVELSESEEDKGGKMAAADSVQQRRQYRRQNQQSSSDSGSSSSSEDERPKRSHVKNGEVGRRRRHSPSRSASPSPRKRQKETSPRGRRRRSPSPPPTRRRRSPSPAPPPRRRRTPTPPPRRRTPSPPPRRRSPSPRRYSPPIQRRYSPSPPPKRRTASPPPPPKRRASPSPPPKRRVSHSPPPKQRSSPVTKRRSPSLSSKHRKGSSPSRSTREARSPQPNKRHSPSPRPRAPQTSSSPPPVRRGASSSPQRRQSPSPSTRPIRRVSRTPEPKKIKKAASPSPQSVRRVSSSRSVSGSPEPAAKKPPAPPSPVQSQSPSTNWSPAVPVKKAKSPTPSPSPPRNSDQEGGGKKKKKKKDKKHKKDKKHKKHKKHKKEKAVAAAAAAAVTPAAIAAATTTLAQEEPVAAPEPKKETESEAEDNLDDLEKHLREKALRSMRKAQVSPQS
UniProt Q9NXH9, sequence (Q9NXH9 whole entry): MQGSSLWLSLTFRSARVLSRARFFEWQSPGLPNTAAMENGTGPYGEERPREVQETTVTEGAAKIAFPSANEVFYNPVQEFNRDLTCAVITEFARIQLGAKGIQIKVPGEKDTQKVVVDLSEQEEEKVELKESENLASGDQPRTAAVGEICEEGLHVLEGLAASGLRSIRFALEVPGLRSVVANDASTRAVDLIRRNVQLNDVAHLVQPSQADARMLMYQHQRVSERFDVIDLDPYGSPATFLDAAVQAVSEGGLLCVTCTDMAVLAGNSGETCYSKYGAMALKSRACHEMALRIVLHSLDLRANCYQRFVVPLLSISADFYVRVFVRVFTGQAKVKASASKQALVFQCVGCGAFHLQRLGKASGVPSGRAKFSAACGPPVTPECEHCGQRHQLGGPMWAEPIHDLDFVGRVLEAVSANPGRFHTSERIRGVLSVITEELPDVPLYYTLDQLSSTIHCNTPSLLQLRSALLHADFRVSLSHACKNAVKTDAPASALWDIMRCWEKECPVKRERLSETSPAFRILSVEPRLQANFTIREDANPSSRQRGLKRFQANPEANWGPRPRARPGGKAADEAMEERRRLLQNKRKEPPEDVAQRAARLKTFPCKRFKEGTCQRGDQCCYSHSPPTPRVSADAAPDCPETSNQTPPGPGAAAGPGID
UniProt Q6ICG6, sequence (Q6ICG6 whole entry): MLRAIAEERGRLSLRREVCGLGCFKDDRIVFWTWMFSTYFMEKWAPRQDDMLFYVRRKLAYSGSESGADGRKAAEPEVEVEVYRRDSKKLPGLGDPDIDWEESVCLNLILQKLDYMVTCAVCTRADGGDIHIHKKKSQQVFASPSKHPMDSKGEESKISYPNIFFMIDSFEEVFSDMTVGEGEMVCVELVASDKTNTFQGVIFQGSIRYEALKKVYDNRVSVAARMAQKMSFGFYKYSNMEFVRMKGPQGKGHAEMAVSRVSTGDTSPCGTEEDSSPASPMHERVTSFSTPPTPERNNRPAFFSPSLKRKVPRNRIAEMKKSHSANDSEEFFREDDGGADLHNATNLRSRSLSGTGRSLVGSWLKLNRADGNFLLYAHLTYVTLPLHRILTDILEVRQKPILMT
UniProt P12956, sequence (P12956 whole entry): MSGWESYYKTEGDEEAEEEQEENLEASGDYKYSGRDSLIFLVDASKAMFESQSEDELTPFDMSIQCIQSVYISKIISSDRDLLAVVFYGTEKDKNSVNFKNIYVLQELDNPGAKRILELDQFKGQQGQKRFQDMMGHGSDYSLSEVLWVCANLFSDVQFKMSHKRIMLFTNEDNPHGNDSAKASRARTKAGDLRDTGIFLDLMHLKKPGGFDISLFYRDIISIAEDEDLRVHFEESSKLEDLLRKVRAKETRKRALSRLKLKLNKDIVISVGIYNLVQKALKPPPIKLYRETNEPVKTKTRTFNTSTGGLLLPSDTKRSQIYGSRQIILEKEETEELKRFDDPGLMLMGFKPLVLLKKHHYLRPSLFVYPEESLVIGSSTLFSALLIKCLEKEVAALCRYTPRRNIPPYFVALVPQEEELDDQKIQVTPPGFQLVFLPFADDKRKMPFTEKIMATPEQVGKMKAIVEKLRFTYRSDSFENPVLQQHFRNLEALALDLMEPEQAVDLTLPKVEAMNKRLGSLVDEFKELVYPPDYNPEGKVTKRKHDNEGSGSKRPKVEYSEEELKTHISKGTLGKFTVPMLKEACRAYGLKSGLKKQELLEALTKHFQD
UniProt Q9UKE5, sequence (Q9UKE5 whole entry, looked up): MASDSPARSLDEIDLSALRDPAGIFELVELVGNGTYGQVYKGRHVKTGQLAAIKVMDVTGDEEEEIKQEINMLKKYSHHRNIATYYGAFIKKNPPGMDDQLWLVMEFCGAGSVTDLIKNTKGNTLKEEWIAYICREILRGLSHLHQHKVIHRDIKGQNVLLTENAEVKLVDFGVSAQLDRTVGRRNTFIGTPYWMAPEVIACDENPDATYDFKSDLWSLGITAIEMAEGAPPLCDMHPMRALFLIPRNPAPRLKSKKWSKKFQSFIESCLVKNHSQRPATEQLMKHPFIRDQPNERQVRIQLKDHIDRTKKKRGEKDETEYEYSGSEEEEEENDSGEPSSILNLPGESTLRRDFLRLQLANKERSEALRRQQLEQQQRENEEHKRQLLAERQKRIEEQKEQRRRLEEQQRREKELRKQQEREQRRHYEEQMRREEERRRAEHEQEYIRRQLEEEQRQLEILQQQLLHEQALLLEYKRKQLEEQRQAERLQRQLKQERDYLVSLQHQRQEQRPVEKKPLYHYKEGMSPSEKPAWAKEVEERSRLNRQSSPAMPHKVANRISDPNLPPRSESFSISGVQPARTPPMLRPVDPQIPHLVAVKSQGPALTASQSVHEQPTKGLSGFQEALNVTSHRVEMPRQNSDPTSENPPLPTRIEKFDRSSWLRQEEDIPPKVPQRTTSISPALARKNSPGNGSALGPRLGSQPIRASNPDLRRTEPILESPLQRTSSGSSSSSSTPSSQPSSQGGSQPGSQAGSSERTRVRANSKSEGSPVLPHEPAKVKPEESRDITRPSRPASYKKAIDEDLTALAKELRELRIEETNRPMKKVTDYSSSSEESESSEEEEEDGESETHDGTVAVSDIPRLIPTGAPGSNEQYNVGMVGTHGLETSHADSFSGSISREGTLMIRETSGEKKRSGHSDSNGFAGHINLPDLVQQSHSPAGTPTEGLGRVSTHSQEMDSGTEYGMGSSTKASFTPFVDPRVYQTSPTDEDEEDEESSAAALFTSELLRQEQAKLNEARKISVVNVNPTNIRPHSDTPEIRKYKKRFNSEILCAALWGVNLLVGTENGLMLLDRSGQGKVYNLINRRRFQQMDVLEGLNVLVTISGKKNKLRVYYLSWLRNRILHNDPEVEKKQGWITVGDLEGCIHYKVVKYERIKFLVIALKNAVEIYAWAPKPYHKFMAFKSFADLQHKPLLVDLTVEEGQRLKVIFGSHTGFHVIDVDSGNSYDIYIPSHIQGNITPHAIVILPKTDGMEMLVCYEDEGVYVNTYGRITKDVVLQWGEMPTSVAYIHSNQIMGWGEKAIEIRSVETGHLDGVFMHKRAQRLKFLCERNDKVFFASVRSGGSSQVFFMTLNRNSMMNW
UniProt P10644, sequence (P10644 whole entry): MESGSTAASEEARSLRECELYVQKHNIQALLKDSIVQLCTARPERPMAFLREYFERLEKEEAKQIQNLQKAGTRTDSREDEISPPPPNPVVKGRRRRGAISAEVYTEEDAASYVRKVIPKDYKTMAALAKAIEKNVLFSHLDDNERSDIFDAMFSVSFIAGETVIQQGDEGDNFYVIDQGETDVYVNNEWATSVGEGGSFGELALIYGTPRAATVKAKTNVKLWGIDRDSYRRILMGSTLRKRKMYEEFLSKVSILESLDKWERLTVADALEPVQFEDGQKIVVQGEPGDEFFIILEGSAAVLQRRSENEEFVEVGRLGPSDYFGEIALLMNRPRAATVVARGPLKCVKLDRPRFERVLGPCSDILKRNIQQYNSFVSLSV
UniProt Q00537, sequence (Q00537 whole entry, looked up): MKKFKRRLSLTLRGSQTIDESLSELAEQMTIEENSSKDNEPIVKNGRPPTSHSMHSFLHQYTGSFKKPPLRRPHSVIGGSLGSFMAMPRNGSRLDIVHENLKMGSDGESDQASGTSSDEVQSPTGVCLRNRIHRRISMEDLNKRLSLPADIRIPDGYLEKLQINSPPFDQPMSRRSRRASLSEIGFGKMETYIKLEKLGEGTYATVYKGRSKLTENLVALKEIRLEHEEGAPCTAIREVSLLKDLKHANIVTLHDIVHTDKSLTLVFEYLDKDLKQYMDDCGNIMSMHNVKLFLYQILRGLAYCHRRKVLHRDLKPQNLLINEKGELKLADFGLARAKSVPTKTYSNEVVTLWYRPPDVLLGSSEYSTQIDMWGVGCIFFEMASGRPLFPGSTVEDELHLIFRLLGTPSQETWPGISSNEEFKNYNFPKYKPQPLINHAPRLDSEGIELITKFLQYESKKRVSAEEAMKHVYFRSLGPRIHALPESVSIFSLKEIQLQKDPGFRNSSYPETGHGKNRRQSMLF

Compound in the assay: CN[C@@H]1C[C@H]2O[C@@](C)([C@@H]1OC)n1c3ccccc3c3c4c(c5c6ccccc6n2c5c31)C(=O)NC4 [staurosporine]
In words: log2 fold change of tryptic peptide abundance, ligand vs vehicle (limited proteolysis) (log2 ratio); higher = more trypsin-susceptible (destabilized). The conditions noted are these: ligand concentration: 20 uM; sample: K562 cleared lysate; digestion: 4 min, 22 C (HT-PELSA RT4min, Orbitrap Astral).
Regarding “XRCC6 (peptide sequence: LGSLVDEFK, peptide start residue: 518) (UniProt P12956)”, the log2 fold change was -0.499. For the target “UniProt Q6ICG6 (peptide sequence: KAAEPEVEVEVYRR, peptide start residue: 72)”, the log2 fold change is -1.02.

As to “SRRM1 (peptide sequence: KETESEAEDNLDDLEK, peptide start residue: 870) (UniProt Q8IYB3)”, the log2 fold change is 1.54. To “TRMT1 (peptide sequence: RNVQLNDVAHLVQPSQADAR, peptide start residue: 195) (UniProt Q9NXH9)” belongs 0.782. On to “UniProt Q00537 (peptide sequence: LGEGTYATVYK, peptide start residue: 171)”, for which the log2 fold change was -2.88. To “AP2B1 (peptide sequence: VIAAMTVGK, peptide start residue: 37) (UniProt P63010)” belongs 0.277; to “PRKAR1A (peptide sequence: ILMGSTLR, peptide start residue: 234) (UniProt P10644)”, 0.333.

Turning to “TNIK (peptide sequence: KFQSFIESCLVK, peptide start residue: 261) (UniProt Q9UKE5)”, the log2 fold change was -0.632.
